{"source": "PubChem BioAssay (Tox21)", "note": "Results filed as inconclusive are left out. Entries that show only a call come without a potency. Values without a mark were called inactive. Active and inactive are the calls of the source. The call rests on the fitted dose curve; in most records, active means well fitted activation curve with a large enough effect in the repeat runs; inconclusive means weak or mixed curves; inactive means flat fitted curve, though single readings scatter. Potency means the concentration at half of the fitted maximal effect.", "data": [{"assay": "A CellTox Green Cytotoxicity Assay to monitor cytotoxicity in HepG2 cells - 24 hour (AID 1224878); further: nearly all actives have a fitted effect of over 45% in size", "details": "CellTox Green fluorescence; series mostly up to 76.8 µM", "description": "National Center for Advancing Translational Sciences [NCATS]\nNIH Chemical Genomics Center [NCGC]\nU.S. Environmental Protection Agency [EPA]\nNational Institutes of Environmental Health Sciences [NIEHS]\nNational Toxicology Program [NTP]\nCell-based models are critical for drug discovery. Determining the natural cytotoxic effects resulting from test compounds is an essential research activity. A CellTox Green Cytotoxicity Assay to monitor cytotoxicity in real time of continues cell culture during 40 hours of the compound treatment was used to screen Tox21 10K library compounds in HepG2 cells. CellTox Green Cytotoxicity Assay is a nonlytic, homogeneous, biofluorescent method to measure cytotoxicity in cell culture after experimental manipulation. The assay system uses a proprietary asymmetric cyanine dye that is excluded from viable cells but preferentially stains the dead cell's DNA. […] Viable cells produce no appreciable increases in fluorescence. Therefore, the fluorescence signal produced by the binding interaction with dead cell DNA is proportional to cytotoxicity.\nThe mixture of HepG2 cell suspension and reagents were dispensed at 600cells/6 ul/well in 1536-well tissue culture treated black solid bottom plates using a Multidrop dispenser. After the assay plates were incubated at a 37 C/5% CO2 incubator for 5 hours, 23 nL of compounds dissolved in DMSO, positive and negative controls was transferred to the assay plate by a pintool work station. The plates were incubated at 37 C for 40 hours. The fluorescence intensity were measured at 0h, 8h, 16h, 24h, 32h and 40h time points using ViewLux plate reader during compound treatment.", "values": [{"smiles": "CCN(CC)CCOC(=O)C1(c2ccccc2)CCCC1", "Potency": "inactive"}, {"smiles": "O=c1[nH]cnc2ccccc12", "Potency": "inactive"}, {"smiles": "CC(C)CCCCCCOC(=O)c1ccc(C(=O)OCCCCCCC(C)C)c(C(=O)OCCCCCCC(C)C)c1", "Potency": "inactive"}, {"smiles": "CN(C)C/C=C(/c1ccc(Br)cc1)c1cccnc1", "Potency": "inactive"}, {"smiles": "CC(C)(C)c1ccc(OCC2CO2)cc1", "note": "(stereo not given)", "Potency": "inactive"}, {"smiles": "COCCOCCOCCOCCOC", "Potency": "inactive"}, {"smiles": "SC1CCCC1", "Potency": "inactive"}, {"smiles": "CC(C)(C)C(=O)OCOP(=O)(COCCn1cnc2c(N)ncnc21)OCOC(=O)C(C)(C)C", "Potency": "inactive"}, {"smiles": "NCCCN(CCO)CCO", "Potency": "inactive"}, {"smiles": "N[C@H]1C(O)O[C@H](CO)[C@H](O)[C@@H]1O", "note": "(stereo not given in full)", "Potency": "inactive"}, {"smiles": "CCCCC(CC)(CO)CO", "Potency": "inactive"}, {"smiles": "Cc1nc2ccccc2n1Cc1ccc(Cl)cc1", "Potency": "inactive"}, {"smiles": "CC(C)=CCCC(C)CC=O", "note": "(stereo not given)", "Potency": "inactive"}, {"smiles": "CC(=O)SCc1ccco1", "Potency": "inactive"}, {"smiles": "CCCCCCCCCCCCCCCCCBr", "cytotoxicity": "-11% [at 15.8 µM]"}, {"smiles": "CC1(C)CCC(C)(C)c2cc(NC(=O)c3ccc(C(=O)O)cc3)ccc21", "Potency": "inactive"}, {"smiles": "O=C1c2cccc(O)c2C(=O)c2c(O)cc(CO)cc21", "Potency": "inactive"}, {"smiles": "NCc1ccccc1", "Potency": "inactive"}, {"smiles": "CCOC(=O)[C@H](CCc1ccccc1)N[C@H]1CCc2ccccc2N(CC(=O)O)C1=O", "Potency": "26.8 µM (active)"}, {"smiles": "CC(=O)CC(=O)c1ccccc1", "Potency": "inactive"}, {"smiles": "CCCC(=O)OCC", "Potency": "inactive"}, {"smiles": "ClC(Cl)(Cl)c1ccc(C(Cl)(Cl)Cl)cc1", "Potency": "inactive"}, {"smiles": "CC(=O)c1ccc2c(c1)[C@H](NC(=O)c1ccc(F)cc1)[C@@H](O)C(C)(C)O2", "Potency": "inactive"}, {"smiles": "CC[C@@H]1C[C@H](N(Cc2cc(C(F)(F)F)cc(C(F)(F)F)c2)C(C)=O)c2cc(C(F)(F)F)ccc2N1C(=O)OC(C)C", "Potency": "inactive"}, {"smiles": "CC(C)(Oc1ccc(Cl)cc1)C(=O)OCCCOC(=O)C(C)(C)Oc1ccc(Cl)cc1", "Potency": "inactive"}, {"smiles": "CC/C(=C\\C(=N/O)C(N)=O)C(C)[N+](=O)[O-]", "note": "(stereo not given)", "Potency": "inactive"}, {"smiles": "CC(O)C1CCCCC1", "note": "(stereo not given)", "Potency": "inactive"}, {"smiles": "C[Si](C)O[Si](C)(C)O[Si](C)(C)O[Si](C)C", "Potency": "inactive"}, {"smiles": "O=C=NC1CCC(CC2CCC(N=C=O)CC2)CC1", "note": "(stereo not given)", "Potency": "inactive"}, {"smiles": "CN1CCN(C2=Nc3ccccc3Sc3ccc(Cl)cc32)CC1", "Potency": "inactive"}, {"smiles": "CC(=O)c1c(C)c([N+](=O)[O-])c(C(C)(C)C)c([N+](=O)[O-])c1C", "Potency": "inactive"}, {"smiles": "O=S(=O)(O)c1ccc(O)c2ncccc12", "Potency": "inactive"}, {"smiles": "NC(N)=NN=C(/C=C/c1ccc([N+](=O)[O-])o1)/C=C/c1ccc([N+](=O)[O-])o1", "Potency": "2.13 µM (active)"}, {"smiles": "CC(C(=O)O)c1ccc(C(=O)c2ccccc2)s1", "note": "(stereo not given)", "Potency": "inactive"}, {"smiles": "CC(C)NCC(O)c1cc(O)cc(O)c1", "note": "(stereo not given)", "Potency": "inactive"}, {"smiles": "CN1CCC(OC(c2ccccc2)c2ccccc2)CC1", "Potency": "inactive"}, {"smiles": "Cc1c(Cn2ccnc2)c2ccccc2n1CCC(=O)O", "Potency": "inactive"}, {"smiles": "CCCCCCCCC(CO)CCCCCC", "note": "(stereo not given)", "Potency": "inactive"}, {"smiles": "CC(C)(C)c1cc(CCC(=O)OCC(COC(=O)CCc2cc(C(C)(C)C)c(O)c(C(C)(C)C)c2)(COC(=O)CCc2cc(C(C)(C)C)c(O)c(C(C)(C)C)c2)COC(=O)CCc2cc(C(C)(C)C)c(O)c(C(C)(C)C)c2)cc(C(C)(C)C)c1O", "Potency": "inactive"}, {"smiles": "CCCCOC(O)CC", "note": "(stereo not given)", "Potency": "inactive"}]}]}
